# High-throughput results as filed in PubChem BioAssay.
# Shown are actives, neighbours in structure and some others; about 1.3% of the full set was active somewhere.
# NR5A2 inv ag: inverse agonists of human LRH-1 (NR5A2); O00482; HEK293T StAR-luciferase reporter, LRH-1 transfected, 24 h; inhibition, % at 3.6 µM; hit rate 0.13% among 360,000;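 active means inhibition above the mean inhibition of all tested compounds plus 3 SD, cut at about 73% in these data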;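 further: 0% = DMSO wells and 100% = reporter-only cells lacking LRH-1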
# Target sequence (O00482 whole entry, looked up): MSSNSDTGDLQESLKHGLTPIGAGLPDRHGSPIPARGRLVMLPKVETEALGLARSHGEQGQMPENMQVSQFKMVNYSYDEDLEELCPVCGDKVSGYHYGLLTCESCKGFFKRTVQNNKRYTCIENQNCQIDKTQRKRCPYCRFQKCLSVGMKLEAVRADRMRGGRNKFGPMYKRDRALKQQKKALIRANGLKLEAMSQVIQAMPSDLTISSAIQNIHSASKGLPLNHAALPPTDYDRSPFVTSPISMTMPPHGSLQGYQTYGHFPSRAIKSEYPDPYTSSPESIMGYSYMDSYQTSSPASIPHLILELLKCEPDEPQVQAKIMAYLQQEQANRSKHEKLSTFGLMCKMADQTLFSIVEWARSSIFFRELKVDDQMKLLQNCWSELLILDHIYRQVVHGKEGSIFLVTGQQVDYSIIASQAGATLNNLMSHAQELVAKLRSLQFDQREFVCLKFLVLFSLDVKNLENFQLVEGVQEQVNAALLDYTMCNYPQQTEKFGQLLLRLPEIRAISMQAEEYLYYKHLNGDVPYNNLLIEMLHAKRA
# SRC1 inh: human NCOA1 inhibition. hit rate 0.12% among 360,000. inhibition, % at 3.6 µM. HEK293 GAL4-SRC1 luciferase reporter, luminescence;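 active means inhibition above the campaign mean plus 3 SD, with each screening campaign given its own cutoff, cut at about 60% in these data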;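 further: 0% = DMSO treated cells and 100% = gossypol at 36 µM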
# SRC3 inh: inhibits human SRC3 coactivator; inhibition, % at 3.6 µM; Q9Y6Q9; HEK293 GAL4-SRC3 luciferase reporter, luminescence; hit rate 0.17% among 360,000; AID 588352;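 active means inhibition above a per-campaign cutoff, the mean of all compounds plus 3 SD, cut at about 60% in these data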;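 further: 0% = DMSO-treated cells and 100% = gossypol-treated cells at 36 µM; higher means less SRC3-driven luciferase light from the GAL4 reporter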
# SRC2 inh: inhibits human steroid receptor coactivator 2; HEK293 GAL4-SRC2 luciferase reporter, luminescence; inhibition, % at 9 µM; hit rate 0.17% among 370,000; AID 651957;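 active means inhibition above the mean inhibition of all tested compounds plus 3 SD, set per campaign, cut at about 52% in these data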;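 further: 0% = DMSO treated cells and 100% = cells given Gossypol at 36 µM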
# COUP-TFII inh: blocks human COUP-TFII nuclear receptor. inhibition, % at 8.6 µM. P24468. hit rate 0.7% among 370,000. HEK293T NGFI-A luciferase reporter, luminescence;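 active means inhibition above a per-plate cutoff, mean inhibition of test wells between control levels plus 3 SD, cut at about 38% in these data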;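 further: cells cotransfected with COUP-TFII expression vector driving the NGFI-A reporter; 0% = median of COUP-TF2 test wells and 100% = reporter-only cells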
# Gli-Sufu block: antagonists of Gli-Sufu signaling. hit rate 0.74% among 340,000. inhibition, % at 5 µM. Sufu-KO-LIGHT fibroblasts, Gli luciferase reporter luminescence;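 active means inhibition above about 55%, limit read from the data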;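 further: 0% = DMSO-treated cells and 100% = wells with medium but no cells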
# VP16 Luc counter: VP16 inhibition counter-screen for COUP-TFII; shares compounds with COUP-TFII inh; HEK293 Gal4-VP16 luciferase reporter, luminescence; inhibition, % at 8.5 µM; hit rate 25% among 2,500; AID 687007; in the data active means inhibition above about 13%
# NR2F2 inh conf: COUP-TFII (NR2F2) inhibition, confirmation assay. shares compounds with COUP-TFII inh. HEK293 NGFI-A luciferase reporter, luminescence. inhibition, % at 8.5 µM. hit rate 45% among 2,500. AID 687008;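 active means mean inhibition over three repeats above a set limit taken from the earlier primary screen, cut at about 38% in these data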;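 further: 100% = cells given the luciferase reporter alone without the COUP-TF2 vector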
# The depositor's hits bear a star; . = no result given.
SMILES,NR5A2 inv ag,SRC1 inh,SRC3 inh,SRC2 inh,COUP-TFII inh,Gli-Sufu block,VP16 Luc counter,NR2F2 inh conf
CC(C)(C)CN1CCN(Cc2nc(-c3ccc(F)cc3)cs2)CC1CCO (stereo not drawn),21.4,7.1,8.4,6.0,48.1*,8.7,5.8,28.4
CC(=O)c1ccc(OCCCC(=O)Nc2ccc(Cl)c(S(=O)(=O)N3CCOCC3)c2)cc1,34.9,20.4,-18.4,19.0,69.8*,9.1,2.7,55.7*
COc1ccc(OC(=O)C(C)N2C(=O)c3ccccc3C2=O)cc1 (stereo not drawn),-6.3,12.8,-5.1,7.8,20.8,3.8,.,.
Cc1nn(C(C)(C)C)c(C)c1/C=N/OC(=O)Nc1ccc(Cl)cc1,93.7*,93.3*,92.9*,90.8*,99.0*,91.8*,93.8*,107.5*
C=C1CCC2C(C)(C)CCC[C@]2(C)[C@H]1CC1=C(O)C(=O)C(CO)=CC1=O (stereo partly drawn),.,.,.,62.3*,54.8*,.,45.6*,61.6*
COC(=O)c1cc(-c2cc(Cl)ccc2OC)c(=O)n2c1CCC2,.,.,.,-16.0,12.3,.,.,.
CCC[C@H]1[C@@H](OC(=O)NC2CCC2)CC[C@@]23CCCN2C(=O)CCC[C@@H]13,.,.,.,.,-11.9,.,.,.
Cc1nc2ccc(NC(=O)c3cc(F)cc(F)c3)cc2c(=O)[nH]1,.,.,.,-9.4,7.4,.,.,.
CCc1ccc(Nc2n[n+](-c3ccccc3)c(-c3c(Cl)cccc3Cl)s2)cc1,-3.5,1.2,3.8,-2.4,65.5*,7.0,15.9*,30.3
O=C(O)Cc1coc2cc3c(cc12)CCC3,-11.1,-5.8,-3.2,-6.3,-16.9,1.4,.,.
O=[N+]([O-])c1ccccc1C1Nc2cccc3cccc(c23)N1,3.4,-15.2,13.8,1.5,2.9,20.3,.,.
CC(C)NC(=O)CCn1nnc(-c2cccs2)n1,.,.,.,-8.2,-3.3,.,.,.
CC(C)Cn1c(N)c(C(=O)COC(=O)C2CCCCC2)c(=O)n(C)c1=O,-12.2,0.2,1.5,8.8,20.2,6.5,.,.
COc1ccc(C(=O)Nc2ccc(Cl)c(S(=O)(=O)N3CCOCC3)c2)cc1,20.9,31.4,20.0,20.4,58.6*,-2.8,-6.2,25.2
Cc1ccccc1NS(=O)(=O)c1ccc(C(=O)NCCCN2CCOCC2)cc1,11.9,-2.2,7.2,-12.4,2.9,-0.4,.,.
CC1CCN(c2ccc(C(=O)O)cc2NS(=O)(=O)c2cccc3cccnc23)CC1,.,.,.,-21.0,14.8,.,.,.
CCCCc1nnc(NC(=O)CSCc2cc(=O)n3c(C)csc3n2)s1,-2.3,12.4,11.3,0.4,9.0,-2.9,.,.
Cc1ccc2c(c1)sc(-c1ccc(N(C)C)cc1)[n+]2C,16.2,-29.6,-55.4,-19.7,57.5*,55.6*,-24.9,52.9*
CCOC(=O)C1=CN(Cc2ccco2)S(=O)(=O)N(CC)C1c1ccc(F)c(Cl)c1 (stereo not drawn),-14.8,3.4,3.3,-11.1,15.9,10.3,.,.
O=C(c1ccccc1)C1CCN(c2ncnc3sccc23)CC1,.,.,.,.,73.7*,.,5.5,62.0*
Cc1c(CCC(=O)NCCCC(=O)O)c(=O)oc2cc3oc4c(c3cc12)CCCC4,8.7,12.7,2.3,63.4*,48.6*,13.3,35.4*,34.0
CC(C)(C)c1ccc(-c2noc(CCC(=O)NCC3CCCO3)n2)cc1 (stereo not drawn),40.3,22.4,19.9,58.6*,75.4*,73.1*,26.1*,60.5*
Cc1ccc(NC(=O)/C=C/c2ccc(S(=O)(=O)N3CCOCC3)cc2)cc1S(=O)(=O)N(C)C,22.4,8.6,7.7,30.3,48.9*,8.2,6.3,44.2*
Nc1cc(-c2cccc(Br)c2)nn1Cc1ccccc1,5.5,-16.1,8.1,-3.4,4.4,-9.0,.,.
Cc1nc2c(-c3ccc(F)cc3)cnn2c(N)c1-c1ccc(F)cc1,27.9,1.2,37.7,-31.1,47.2*,32.2,-89.4,18.5
SMILES,NR5A2 inv ag,SRC1 inh,SRC3 inh,SRC2 inh,COUP-TFII inh,Gli-Sufu block,VP16 Luc counter,NR2F2 inh conf
O=C(CCl)Nc1cc(SCC(O)CO)cc([N+](=O)[O-])c1 (stereo not drawn),86.8*,27.6,70.4*,68.6*,69.2*,63.4*,27.6*,73.0*
COCCCN1C(=O)[C@H](CC(=O)NCC2CCCCC2)[C@]2(C(=O)OC)CCCCC=C12,.,.,.,11.5,-11.4,.,.,.
CCCCCCCCCCCCCCCC[n+]1cccc2ccccc21,33.3,27.0,61.8*,-13.2,54.2*,88.7*,15.4*,63.2*
O=C(O)c1cccc(CSc2nnc(-c3ccc(Cl)cc3)o2)c1,-2.2,-4.0,0.1,54.6*,39.6*,11.2,36.6*,8.8
O=C(CN1C(=O)c2ccccc2S1(=O)=O)c1ccc2c(c1)OCCCO2,93.3*,92.9*,92.9*,92.6*,100.1*,95.9*,92.8*,108.8*
COc1cc(/C=C/C(=O)c2ccc3c(c2)OCCO3)cc(Br)c1OCC(=O)N(C)C,28.0,10.5,50.4,54.8*,37.6*,6.5,30.6*,20.3
COc1ccc(CCNC(=O)C2CCCN(Cc3nc(-c4ccccc4C)oc3C)C2)cc1OC (stereo not drawn),15.4,-2.3,15.4,-14.6,8.4,4.6,.,.
CCOc1ccc2nc(N3CCCC(C(=O)NCCCN4CC(C)CC(C)C4)C3)sc2c1 (stereo not drawn),-26.0,-18.9,-17.1,16.1,-12.7,20.3,.,.
O=S(=O)(CC1NCc2cc(F)ccc21)NCc1ccccc1 (stereo not drawn),.,.,.,6.0,-7.5,.,.,.
CC1(C)CC(=O)C=C(C(=O)NC2CCCc3c2cnn3-c2cc(F)cc(F)c2)O1 (stereo not drawn),4.2,-21.5,-3.3,18.1,13.8,18.4,.,.
CC(=O)c1cc(-c2cc3ccccc3o2)c(=O)n2c1CCC2,.,.,.,-5.8,8.4,.,.,.
